Drawing on PubChem BioAssay, this text covers composite z-score and z-score for five compounds.

Experiment [1] in a line: binders of probe aFSTL3 on microarray, primary screen, stem cell growth factor project, biochemical, small-molecule microarray, fluorescence 635/667 (AID 1064).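 Also: measures binding of the biotinylated anti-FSTL3 antibody to printed compounds.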 The conditions noted are these: higher = more signal.
Experiment [2] is described as follows: binders from COS7 lysate, DM2A8 probe, primary screen, torsin A project, cell lysate, small-molecule microarray, fluorescence 635/667 (AID 1065). Conditions: higher = more signal, COS7 lysate expressing mutant human TOR1A.
Experiment [3] is described as follows: binders of probe aFGF2 on microarray, primary screen, stem cell growth factor project, biochemical, small-molecule microarray, fluorescence 635/667 (AID 1067).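 Also: measures binding of biotinylated aFGF2 protein to printed compounds on slides; z-score merges feature fluorescence and signal-to-noise across triplicate slides.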 The conditions noted are these: higher = more signal.
Experiment [4] in a line: binders of probe aFGF10 on microarray, primary screen, stem cell growth factor project, biochemical, small-molecule microarray, fluorescence 635/667 (AID 1071).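 Also: score merges 667 nm spot intensity and signal to noise from triplicate slides.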 The conditions noted are these: higher = more signal.
Experiment [5] deals with Neurogenic locus notch homolog protein 2 (Homo sapiens) (UniProt Q04721). Briefly: Notch2 binders on small-molecule microarrays, primary screen, biochemical, small-molecule microarray, 635 nm fluorescence, stem cell growth factors (AID 1073). Conditions: Notch2 binding, higher = more signal.
The target in experiment [6] is Pro-neuregulin-1, membrane-bound isoform (Homo sapiens) (UniProt Q02297). Briefly: NRG1 binders on small-molecule microarrays, primary screen, psychiatric disease protein project, biochemical, small-molecule microarray, fluorescence 635/667 (AID 1075).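 Also: score combines 667 nm spot fluorescence with signal to noise.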 Conditions: NRG1 binding, 635 nm fluorescence, higher = more signal.
Experiment [7] concerns Neuregulin-1 EGF-like domain. Briefly: binders of neuregulin-1 EGF-like domain, primary screen, biochemical, small-molecule microarray, 635 nm fluorescence (AID 1081).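 Also: binding of the protein to compounds printed on small-molecule microarray slides.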 The conditions noted are these: small-molecule microarray binding, higher = more signal.
A short description of experiment [8]: FRG1 promoter luciferase signal modulators, primary screen, FRG1 inhibition for FSHD, cell-based, C2C12 myotubes, firefly/Renilla luciferase, luminescence (AID 1084). The conditions noted are these: higher = more signal, called active from +8 up or from −8 down.
A short description of experiment [9]: binders of probe aFST on microarray, primary screen, stem cell growth factor project, biochemical, small-molecule microarray, fluorescence 635/667 (AID 1086).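 Also: score merges 667 nm fluorescence with signal-to-noise of each printed compound spot.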 The conditions noted are these: higher = more signal.
Experiment [10] in a line: binders of probe aHhip on microarray, primary screen, stem cell growth factor project, biochemical, small-molecule microarray, fluorescence 635/667 (AID 1087).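 Also: score merges spot fluorescence at 667nm with spot signal to noise ratio.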 Conditions: higher = more signal.
The test system of experiment [11] is PRMT1 (protein arginine N-methyltransferase 1). Briefly: PRMT1 binders on small-molecule microarrays, primary screen, biochemical, small-molecule microarray, 635 nm fluorescence (AID 1088).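 Also: binding of Prmt1 protein to compounds spotted on small-molecule microarray slides.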 The conditions noted are these: small-molecule microarray binding, higher = more signal.
Experiment [12] can be described thus: yeast growth modulation, basal conditions, primary screen, YJM789 clinical isolate, OD600, 24 h (AID 1089).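 Also: growth of clinical yeast isolate S. cerevisiae YJM 789 seeded 1000 cells per well; test concentration not given here.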 The conditions noted are these: S. cerevisiae YJM789 growth, higher = more signal, called active from +8 up or from −8 down.
A short description of experiment [13]: fission yeast growth modulation, primary screen, strain 972, OD600, 24 h, no modulator (AID 1090).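 Also: basal condition with compound alone and no growth modifier present; test concentration not given here.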 The conditions noted are these: S. pombe 972 growth, higher = more signal, called active from +8 up or from −8 down.
The nature of experiment [14]: S. cerevisiae growth modulation with rapamycin, primary screen, strain BY4716, OD600, 96 h (AID 1091). Also: test concentration not given here. Conditions: higher = more signal, called active from +8 up or from −8 down.
For experiment [15], the target named is Torsin-1A-interacting protein 2 (Homo sapiens) (UniProt Q8NFQ8). Briefly: LULL1 binders on small-molecule microarray, primary screen, cell lysate, human LULL1 lysate, 635/667 nm fluorescence (AID 1092).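 Also: score merges per-feature 667 nm fluorescence with signal-to-noise.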 Conditions: hLULL1 lysate binding, 635 nm fluorescence, higher = more signal.
Experiment [16] in a line: E. coli growth modulation, two-sided OD650, primary screen, E. coli filamentation project, strain DRC41, 24 h (AID 1093).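 Also: MC1000 strain lacking acrAB efflux and sulA so SOS filamentation is blocked; test concentration not given here.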 The conditions noted are these: OD650, 24 h, higher = more signal, called active from +8 up or from −8 down.
Experiment [17] is described as follows: small-molecule microarray binders of probe aLefty2, primary screen, biochemical, biotinylated probe, 635/667 nm fluorescence (AID 1094).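 Also: score merges spot fluorescence near 667 nm with spot signal-to-noise ratio.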 Conditions: higher = more signal.
Experiment [18] deals with Noggin (protein binding on small-molecule microarray). Briefly: Noggin binders on small-molecule microarray, primary screen, biochemical, 635/667 nm fluorescence (AID 1095).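 Also: score merges 667 nm feature fluorescence with signal to noise over triplicate slides.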 Conditions: 635 nm fluorescence, higher = more signal.
The target of experiment [19] is Neurogenic locus notch homolog protein 3 (Homo sapiens) (UniProt Q9UM47). Briefly: NOTCH3 binders on small-molecule microarray, primary screen, biochemical, 635/667 nm fluorescence (AID 1096). The conditions noted are these: NOTCH3 binding, 635 nm fluorescence, higher = more signal.
The nature of experiment [20]: small-molecule microarray binders of probe aEGFR, primary screen, biochemical, biotinylated probe, 635/667 nm fluorescence (AID 1097).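 Also: probe is a biotinylated anti-EGFR antibody binding compounds printed on slides; score combines fluorescence near 667 nm and signal to noise of each spot.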 Conditions: higher = more signal.

Structures are written as SMILES. Active and inactive are the calls of the source.

Torsin-1A-interacting protein 2 (Homo sapiens), sequence (Q8NFQ8 whole entry, looked up): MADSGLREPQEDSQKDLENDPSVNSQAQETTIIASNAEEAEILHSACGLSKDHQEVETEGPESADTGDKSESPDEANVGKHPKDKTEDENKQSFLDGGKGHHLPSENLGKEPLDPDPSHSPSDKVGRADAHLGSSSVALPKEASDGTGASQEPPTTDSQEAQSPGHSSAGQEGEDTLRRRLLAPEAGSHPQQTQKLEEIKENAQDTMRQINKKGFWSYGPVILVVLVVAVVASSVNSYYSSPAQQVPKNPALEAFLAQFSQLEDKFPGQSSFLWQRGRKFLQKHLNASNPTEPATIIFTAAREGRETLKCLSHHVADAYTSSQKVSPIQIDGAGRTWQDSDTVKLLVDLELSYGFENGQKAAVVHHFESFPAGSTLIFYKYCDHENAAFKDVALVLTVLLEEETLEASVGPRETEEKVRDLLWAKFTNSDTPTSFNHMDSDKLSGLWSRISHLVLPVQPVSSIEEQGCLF
Neurogenic locus notch homolog protein 2 (Homo sapiens), sequence (Q04721 whole entry, looked up, canonical isoform): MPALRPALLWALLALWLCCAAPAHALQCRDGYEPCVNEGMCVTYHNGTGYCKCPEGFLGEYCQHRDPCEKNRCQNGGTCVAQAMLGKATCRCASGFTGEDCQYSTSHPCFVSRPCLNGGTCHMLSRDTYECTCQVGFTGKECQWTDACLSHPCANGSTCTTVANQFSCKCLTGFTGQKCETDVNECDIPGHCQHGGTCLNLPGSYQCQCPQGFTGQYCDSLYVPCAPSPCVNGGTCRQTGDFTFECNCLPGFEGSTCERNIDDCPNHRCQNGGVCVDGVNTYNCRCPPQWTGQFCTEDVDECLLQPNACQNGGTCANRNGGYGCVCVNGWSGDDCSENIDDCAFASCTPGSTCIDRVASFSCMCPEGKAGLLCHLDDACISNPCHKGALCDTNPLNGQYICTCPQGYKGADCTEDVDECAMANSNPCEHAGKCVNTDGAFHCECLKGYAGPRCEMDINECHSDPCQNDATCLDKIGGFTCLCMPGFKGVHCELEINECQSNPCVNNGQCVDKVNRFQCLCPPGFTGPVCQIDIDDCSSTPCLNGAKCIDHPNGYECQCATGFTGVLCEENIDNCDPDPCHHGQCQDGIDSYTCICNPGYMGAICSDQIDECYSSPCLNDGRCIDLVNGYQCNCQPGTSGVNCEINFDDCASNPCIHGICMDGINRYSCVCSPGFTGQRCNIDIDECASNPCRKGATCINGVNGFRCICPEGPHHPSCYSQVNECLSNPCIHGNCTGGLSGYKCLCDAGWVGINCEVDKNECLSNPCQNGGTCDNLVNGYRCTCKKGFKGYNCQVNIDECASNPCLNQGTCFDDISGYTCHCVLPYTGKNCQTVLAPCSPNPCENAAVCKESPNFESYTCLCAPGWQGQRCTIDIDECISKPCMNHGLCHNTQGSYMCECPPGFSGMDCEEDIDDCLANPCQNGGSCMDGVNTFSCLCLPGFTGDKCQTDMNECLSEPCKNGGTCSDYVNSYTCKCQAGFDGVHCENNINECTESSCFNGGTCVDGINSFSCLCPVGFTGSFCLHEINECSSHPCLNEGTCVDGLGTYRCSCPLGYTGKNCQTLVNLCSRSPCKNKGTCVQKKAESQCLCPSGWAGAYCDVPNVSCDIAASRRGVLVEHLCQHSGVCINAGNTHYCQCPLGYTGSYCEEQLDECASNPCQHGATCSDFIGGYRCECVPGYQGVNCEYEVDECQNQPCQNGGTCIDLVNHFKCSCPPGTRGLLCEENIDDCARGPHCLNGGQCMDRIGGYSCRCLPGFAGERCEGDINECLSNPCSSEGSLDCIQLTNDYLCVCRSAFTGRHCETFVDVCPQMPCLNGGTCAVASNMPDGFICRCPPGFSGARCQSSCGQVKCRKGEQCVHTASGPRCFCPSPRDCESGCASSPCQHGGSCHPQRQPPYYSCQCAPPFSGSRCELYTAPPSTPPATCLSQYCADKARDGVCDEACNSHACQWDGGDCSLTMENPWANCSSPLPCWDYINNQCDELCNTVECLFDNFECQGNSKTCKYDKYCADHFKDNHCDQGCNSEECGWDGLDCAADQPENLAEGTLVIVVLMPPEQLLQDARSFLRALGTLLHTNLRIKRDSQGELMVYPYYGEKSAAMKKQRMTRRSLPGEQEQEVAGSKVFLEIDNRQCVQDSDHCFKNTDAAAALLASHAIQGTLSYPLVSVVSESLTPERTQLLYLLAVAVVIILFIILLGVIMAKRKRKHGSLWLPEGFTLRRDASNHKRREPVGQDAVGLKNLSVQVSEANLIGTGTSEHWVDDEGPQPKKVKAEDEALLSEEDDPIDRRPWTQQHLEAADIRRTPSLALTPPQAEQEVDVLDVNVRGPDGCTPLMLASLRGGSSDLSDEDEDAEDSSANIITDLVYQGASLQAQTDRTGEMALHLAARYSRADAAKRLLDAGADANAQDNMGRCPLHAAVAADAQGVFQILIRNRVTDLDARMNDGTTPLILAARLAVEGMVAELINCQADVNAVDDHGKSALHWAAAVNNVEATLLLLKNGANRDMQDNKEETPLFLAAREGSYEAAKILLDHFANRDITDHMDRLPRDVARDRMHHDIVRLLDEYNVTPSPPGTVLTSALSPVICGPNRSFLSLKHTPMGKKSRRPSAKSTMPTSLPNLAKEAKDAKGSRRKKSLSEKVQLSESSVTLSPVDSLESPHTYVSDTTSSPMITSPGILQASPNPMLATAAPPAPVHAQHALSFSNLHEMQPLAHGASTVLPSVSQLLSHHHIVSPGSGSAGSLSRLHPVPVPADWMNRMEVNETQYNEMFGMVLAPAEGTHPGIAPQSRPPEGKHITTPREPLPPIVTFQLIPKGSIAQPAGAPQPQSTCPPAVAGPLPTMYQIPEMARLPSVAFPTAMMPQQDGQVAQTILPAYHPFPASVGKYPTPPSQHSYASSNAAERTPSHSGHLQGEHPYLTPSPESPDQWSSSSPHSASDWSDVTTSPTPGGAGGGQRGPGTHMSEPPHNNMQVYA
Pro-neuregulin-1, membrane-bound isoform (Homo sapiens), sequence (Q02297 whole entry, looked up, the tested form may be a part, canonical isoform): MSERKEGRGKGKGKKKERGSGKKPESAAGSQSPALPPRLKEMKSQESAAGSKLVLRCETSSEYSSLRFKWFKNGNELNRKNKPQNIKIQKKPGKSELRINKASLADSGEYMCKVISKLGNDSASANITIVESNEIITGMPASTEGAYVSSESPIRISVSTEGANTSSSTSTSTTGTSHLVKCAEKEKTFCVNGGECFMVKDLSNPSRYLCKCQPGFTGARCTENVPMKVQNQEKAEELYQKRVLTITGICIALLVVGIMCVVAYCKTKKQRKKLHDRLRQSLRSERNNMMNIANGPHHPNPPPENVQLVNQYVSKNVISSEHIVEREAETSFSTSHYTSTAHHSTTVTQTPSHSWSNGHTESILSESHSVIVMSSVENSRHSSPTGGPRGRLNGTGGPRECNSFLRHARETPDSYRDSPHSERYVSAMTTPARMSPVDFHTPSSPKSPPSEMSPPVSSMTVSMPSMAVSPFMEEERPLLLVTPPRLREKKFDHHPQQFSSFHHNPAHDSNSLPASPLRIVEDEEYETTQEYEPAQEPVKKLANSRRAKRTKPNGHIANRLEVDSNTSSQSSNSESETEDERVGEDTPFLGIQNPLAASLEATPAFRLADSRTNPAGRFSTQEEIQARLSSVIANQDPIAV

On to `Cc1ccccc1C(O)C1C=CC2C(=O)NC(=O)C2N1Nc1ccccn1` (stereo not given), for which the composite z-score in [1] was 0.888; in experiment [2], 0.127; in [3], -0.129; in experiment [4], 0.0133; in [5] it was 0.135; in experiment [6] it was 0.401. Also, the composite z-score was -0.0441 in [7]; -0.0817 in [9]; -0.134 in [10]; 0.049 in experiment [11]; 1.6 in [15]; 0.0361 in [17]. The composite z-score in [18] is 0.232; in experiment [19] it was -0.308; in experiment [20], 0.092. The z-score in experiment [8] was 1.08 (inactive); in experiment [12], 0.833 (inactive); in [13], 0.459 (inactive); in [14] it was 0.0715 (inactive); in experiment [16] it was -0.957 (inactive).

For `CCCCN1CC=CC23O[C@@H]4/C=C\CCC(C)OC(=O)C4[C@H]2C(=O)N(CCCO)[C@@H]3C1=O` (stereo not given in full), the composite z-score in experiment [1] was 0.35; in experiment [2], -0.913; in experiment [3] it was -0.195; in experiment [4] it was -0.317; in experiment [5], -0.962; in experiment [6], 1.93. In addition, the composite z-score in experiment [7] was 1.1; in experiment [9], -0.663; in [10], -0.306; in [11], -0.298; in experiment [15] it was 0.879; in [17] it was -0.186. Besides, the composite z-score in experiment [18] was -0.908; in experiment [19], -0.166; in [20] it was -0.217. The z-score was -0.313 (inactive) in experiment [8]; 0.757 (inactive) in experiment [12]; 0.772 (inactive) in [13]; 0.528 (inactive) in experiment [14]; 0.755 (inactive) in [16].

`CCC#CCN(Cc1ccccc1Br)[C@H](/C=C/C1CC1)[C@@H](O)Cc1ccccc1`: the composite z-score is 0.689 in experiment [1]; 0.131 in experiment [2]; -0.17 in experiment [3]; -0.548 in experiment [4]; -1.46 in [5]; -0.285 in experiment [6]. Besides, the composite z-score in [7] was -0.33; in [9], -0.17; in [10], -0.169; in experiment [11] it was -0.134; in [15], -0.783; in [17] it was 0.208. The composite z-score in [18] was -0.679; in experiment [19], -0.838; in experiment [20], -0.18. Further, the z-score in experiment [8] was -1.96 (inactive); in [12], -2.3 (inactive); in experiment [13], -1.55 (inactive); in experiment [14], -1.72 (inactive); in [16], 1.35 (inactive).

Turning to `CCOC(=O)C[C@H]1[C@H](OC(=O)c2ccccc2-c2ccccc2)[C@@H](NC(=O)c2ccc3ccccc3c2)c2cc(OCCCO)ccc2N1C(=O)c1ccccc1`, the composite z-score was -0.421 in experiment [1]; 0.483 in [2]; -0.0277 in experiment [3]; 1.03 in experiment [4]; 0.299 in [5]; 0.12 in experiment [6]. The composite z-score in [7] is 0.965; in [9], 0.0603; in experiment [10], 0.0373; in [11] it was 0.633; in experiment [15] it was 0.683; in experiment [17], -0.0916. For the same compound, the composite z-score in experiment [18] is 0.554; in [19], 0.564; in experiment [20], 0.342. In addition, the z-score is -0.201 (inactive) in [8]; 0.393 (inactive) in experiment [12]; 0.379 (inactive) in experiment [13]; 1.98 (inactive) in [14]; 0.356 (inactive) in experiment [16].

For the compound `C=CCC(OC(C)=O)[C@@H]1[C@@H](N(Cc2ccc(-c3cccc(C(F)(F)F)c3)o2)C(=O)Cc2ccc(OC)cc2)c2cc(OCCCO)ccc2N1C(=O)c1ccc(-c2ccccc2)cc1` (stereo not given in full), the composite z-score in experiment [1] is -0.124; in experiment [2] it was 0.004; in [3], -0.0796; in [4], 0.0554; in experiment [5] it was -0.57; in experiment [6], 0.168. The composite z-score in [7] is 0.0604; in [9], 0.214; in experiment [10] it was 0.382; in experiment [11], 0.62; in experiment [15] it was 0.442; in experiment [17], -0.0436. The composite z-score in experiment [18] is -0.478; in [19], -0.449; in experiment [20], -0.146. Also, the z-score in experiment [8] is -0.461 (inactive); in experiment [12], 0.282 (inactive); in [13], 0.297 (inactive); in experiment [14], 0.322 (inactive); in experiment [16], -0.936 (inactive).
